Inconclusive results are not listed. A number with no mark means an inactive call. Calls of active or inactive are those of the source. Calls come from the whole dose curve.
% is set by controls: 0 for no effect and ±100 for the full control effect.

In the assay the target is Peroxisome proliferator-activated receptor gamma (Homo sapiens) (UniProt P37231). Briefly: qHTS assay to identify small molecule antagonists of the peroxisome proliferator-activated receptor gamma (PPARg) signaling pathway (AID 743191). Note: nearly all actives have a fitted effect of over 30% in size. The following applies: HEK293H PPARg-UAS-bla, beta-lactamase ratio, antagonist, 17 h; series mostly up to 62.6 µM; ratio activity, negative = inhibition: at the top concentration. From the text: U.S. Tox21 Program National Center for Advancing Translational Sciences [NCATS] NIH Chemical Genomics Center [NCGC] U.S. Environmental Protection Agency [EPA] National Institutes of Environmental Health Sciences [NIEHS] National Toxicology Program [NTP] U.S. Food and Drug Administration [FDA] Tox21 Assay Overview: The peroxisome proliferator-activated receptors (PPARs) are lipid-activated transcription factors of the nuclear receptor superfamily with three distinct subtypes namely PPAR alpha, PPAR delta (also called PPAR beta) and PPAR gamma (PPARg). All these subtypes heterodimerize with Retinoid X receptor (RXR) and these heterodimers regulate transcription of various genes. PPAR-gamma receptor (glitazone receptor) is involved in the regulation of glucose and lipid metabolism. To identify the compounds that inhibit PPAR-gamma signaling, GeneBLAzer PPAR gamma UAS-bla HEK293H cell line (Invitrogen, Carlsbad, CA, USA) containing a beta-lactamase reporter gene under control of an Upstream Activator Sequence (UAS) was used to screen the Tox21 compound library.
Sequence of Peroxisome proliferator-activated receptor gamma (Homo sapiens) (P37231 whole entry, looked up): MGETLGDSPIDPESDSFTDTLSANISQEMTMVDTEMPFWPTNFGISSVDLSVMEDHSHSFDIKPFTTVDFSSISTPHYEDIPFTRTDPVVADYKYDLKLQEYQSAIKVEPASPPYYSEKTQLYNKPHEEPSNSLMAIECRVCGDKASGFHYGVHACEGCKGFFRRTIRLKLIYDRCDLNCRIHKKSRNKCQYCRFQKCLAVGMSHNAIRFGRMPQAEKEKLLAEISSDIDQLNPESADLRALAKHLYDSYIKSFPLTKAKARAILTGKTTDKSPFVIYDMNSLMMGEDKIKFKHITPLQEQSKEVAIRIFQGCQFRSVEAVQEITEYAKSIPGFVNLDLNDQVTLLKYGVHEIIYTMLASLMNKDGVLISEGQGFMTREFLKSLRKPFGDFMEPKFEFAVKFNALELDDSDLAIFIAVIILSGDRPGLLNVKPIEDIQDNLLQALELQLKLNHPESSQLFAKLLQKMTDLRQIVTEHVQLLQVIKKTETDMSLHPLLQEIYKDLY
Tox21 Assay Protocol Summary: PPARg-bla cells were dispensed at 3000 cells/6uL/well in 1536-well black wall/clear bottom plates using a Multidrop Combi (Thermo Fisher Scientific, Waltham, MA) dispenser. After the assay plates were incubated at 37C and 5% CO2 for 5 h, 23 nL of compounds dissolved in DMSO, positive controls or DMSO only was transferred to the assay plate by a Pintool station (Kalypsys, San Diego, CA). The assay plates were incubated at 37C for 17 h. After 1 uL of LiveBLAzerTM B/G FRET substrate was added using a Bioraptr Flying Reagent Dispenser (FRD) workstation (Beckman Coulter, Indianapolis, IN, USA), the plates were incubated at room temperature for 1 h, and fluorescence intensity was measured by an Envision plate reader (PerkinElmer, Shelton, CT).
On the technique in general: Quantitative high-throughput screening tests each substance at several concentrations.
Take `CC(=O)OCc1ccco1`: the result was inactive.

As for `CCCCCCCCCCCCCCCCO`, the outcome was inactive. The same measure, in the same setting: the same measure for `NCCCCCCN`: “inactive”; for `N[C@H](Cc1c[nH]c2ccccc12)C(=O)O`: “inactive”; for `CCOCCOCCOCCO`: “inactive”. In the case of `CC(=O)OCCOC(C)=O`, the “ratio activity, negative = inhibition” value is 10.7%. On the same count and under the same terms, the same measure for `O=C1CCCC1`: 2.06%. Same read-out and setting: the same measure for `CCCCC(C=O)CC` (stereo not given): -1.91% [at 81.1 µM]; for `CSc1ccc(Cl)cc1`: -0.842%; for `Cc1ccc2ncccc2c1`: 14.4%. Regarding `O=c1[nH]cnc2[nH]ncc12`, the result was inactive.

For `CCc1ccccc1CC`, the result was inactive.

Turning to `c1ccc2c(c1)Cc1ccccc1-2`, the “ratio activity, negative = inhibition” value is 20.3%. Still for that read-out and setting: the same measure for `C[C@]12CCC(=O)C=C1CC[C@@H]1[C@@H]2[C@@H](O)C[C@@]2(C)[C@H]1CC[C@]2(O)C(=O)CO`: 20.8%. As for `COc1ccc(CCC(C)=O)cc1`, the “ratio activity, negative = inhibition” value was 13.7%. Same read-out and setting: the same measure for `COC(=O)c1cccnc1`: 1.2%.

For `CC(C)(Oc1ccc(CCNC(=O)c2ccc(Cl)cc2)cc1)C(=O)O`, the “ratio activity, negative = inhibition” value is 0.333%.

For `CN(C)CCOC(=O)COc1ccc(Cl)cc1`, the “ratio activity, negative = inhibition” value is -14.9%. In the case of `CC(=O)c1ccc(O)cc1`, the result was inactive. The same measure, in the same setting: the same measure for `O=[N+]([O-])c1ccc2nc[nH]c2c1`: “inactive”.

`CCNc1ccccc1`: the “ratio activity, negative = inhibition” value is -10.1% [at 81.1 µM]. Regarding `CN/C(=C\[N+](=O)[O-])NCCSCc1csc(CN(C)C)n1`, the outcome was inactive.

Regarding `CC1(C)S[C@@H]2[C@H](NC(=O)COc3ccccc3)C(=O)N2[C@H]1C(=O)O`, the result was inactive. Take `CC(C)(C)c1cc(Cc2cc(C(C)(C)C)c(O)c(C(C)(C)C)c2)cc(C(C)(C)C)c1O`: the “ratio activity, negative = inhibition” value was -11.2%. On to `O=C(O)CCCCCCCCC(=O)O`, for which the “ratio activity, negative = inhibition” value is -7.5% [at 81.1 µM]. Still for that read-out and setting: the same measure for `COc1cc(OC)c(C(=O)CCCN2CCCC2)c(OC)c1`: 8.58%. As for `O=C(O)c1ccc(S(=O)(=O)N(Cl)Cl)cc1`, the result was inactive. In the case of `CNC(=S)N(C)C`, the outcome was inactive. Turning to `CN1C(=O)CC[C@H]1c1cccnc1`, the “ratio activity, negative = inhibition” value is 5.31%.

In the case of `OC1C(O)C(O)C(O)C(O)C1O` (stereo not given), the result was inactive. Consider `COc1ccccc1OCC(O)CO` (stereo not given), for which the result was inactive. Consider `CC(C)CC(C)O` (stereo not given), for which the “ratio activity, negative = inhibition” value is -0.212%. The same measure, in the same setting: the same measure for `CCCCCCCO`: -29.1% [at 81.1 µM]. On to `O=C(OCC1CCC2OC2C1)C1CCC2OC2C1` (stereo not given), for which the result was inactive. The same measure, in the same setting: the same measure for `CC(=O)OC1CC(C)OC(C)O1` (stereo not given): “inactive”.

As to `CC(CCl)OP(=O)(OC(C)CCl)OC(C)CCl` (stereo not given), the result was inactive. The same measure, in the same setting: the same measure for `CC(C)CC(=O)CC(C)CC(C)C` (stereo not given): “inactive”; for `CCCCCCC=O`: “inactive”. As for `C=C(C)C(=O)OCC(C)C`, the “ratio activity, negative = inhibition” value is 1.85% [at 81.1 µM]. The same measure, in the same setting: the same measure for `C=CC(C)CCCC(C)(C)O` (stereo not given): -7.28%.

(Values after PubChem BioAssay (Tox21).)
